According to PubChem BioAssay:
Records with an inconclusive call do not appear. Calls of active or inactive are those of the source.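 Rule for the calls, unless noted: active = normalized viability below 100% at a tested concentration; inactive = the rest.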

Columns and labels:
[1] = growth inhibition of DIPG glioma cells, dose response, cell-based, SU-DIPG-XVII, MIPE5.0, CellTiter-Glo, qHTS (AID 1347060; cut-off not given, nearly all actives have AC50 up to about 26 µM;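 for AC50: cells exposed to compound for 48 hours before viability readout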); conditions: SU-DIPG-XVII viability, CellTiter-Glo ATP luminescence
[2] = growth inhibition of DIPG glioma cells, dose response, cell-based, SU-DIPG-XIII, MIPE4.0, CellTiter-Glo, qHTS (AID 1347061; cut-off not given, nearly all actives have AC50 up to about 37 µM;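 note: cells exposed to compound for 48 hours before readout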); conditions: SU-DIPG-XIII viability, CellTiter-Glo ATP luminescence
[3] = growth inhibition of DIPG glioma cells, dose response, cell-based, JHH-DIPG-1, MIPE4.0, CellTiter-Glo, qHTS (AID 1347062; cut-off not given, nearly all actives have AC50 up to about 27 µM;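 for AC50: cells exposed to compound for two days before readout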); conditions: JHH-DIPG-1 viability, CellTiter-Glo ATP luminescence
[4] = growth inhibition of DIPG glioma cells, dose response, cell-based, SU-DIPG-IV, MIPE4.0, CellTiter-Glo, qHTS (AID 1347063; cut-off not given, nearly all actives have AC50 up to about 30 µM;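 note: compound exposure lasted 48 hours before the viability readout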); conditions: SU-DIPG-IV viability, CellTiter-Glo ATP luminescence
[5] = SU-DIPG-VI glioma cell viability, MIPE4.0 library, CellTiter-Glo luminescence, qHTS (AID 1347066; cut-off not given, nearly all actives have AC50 up to about 30 µM;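 note: cells exposed to compound for 48 hours before readout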); conditions: CellTiter-Glo ATP luminescence
[6] = JHH-DIPG-1 glioma cell viability, MIPE5.0 library, CellTiter-Glo luminescence, qHTS (AID 1347067; cut-off not given, nearly all actives have AC50 up to about 26 µM;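 note: cells exposed to compound for 48 hours before readout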); conditions: JHH-DIPG-1 glioma viability, CellTiter-Glo ATP luminescence
[7] = SU-DIPG-XXV glioma cell viability, MIPE5.0 library, qHTS (AID 1347068; cut-off not given, nearly all actives have IC50 up to about 30 µM;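 for IC50: cells exposed to compound for 48 hours before viability readout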)
[8] = growth inhibition of DIPG glioma cells, dose response, cell-based, SU-DIPG-XIII, MIPE5.0, CellTiter-Glo, qHTS (AID 1347064; cut-off not given, nearly all actives have AC50 up to about 23 µM;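 for AC50: cells exposed to compound for 48 hours before the viability read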); conditions: SU-DIPG-XIII viability, CellTiter-Glo ATP luminescence
[9] = viability loss in pontine glioma line – cell-based, SU-DIPG-XXV, MIPE5.0, CellTiter-Glo, qHTS, dose response (AID 1347065; cut-off not given, nearly all actives have AC50 up to about 26 µM;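 note: cells exposed to compound for 48 hours before ATP readout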); conditions: CellTiter-Glo ATP luminescence
[10] = survival rescue of mitochondrial mutant cells in low glucose, primary screen, MELAS cybrids, Rieske KO mouse fibroblasts, CellTiter-Glo (AID 1508586;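 active = mean z-score across replicates of 1.96 or higher in either the MELAS or the Rieske mutant cell line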;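 note: z relative to plate mean and SD of compound and empty wells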)
[11] = sensitizers of A549 cells to miR-34 induction, primary screen, imaging, A549 dox-inducible miR-34, nuclei and caspase counts (AID 1347080;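 active = compounds whose cell count with miR-34 switched on is under 0.7 times the count with it off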); conditions: A549 miR-34 inducible, Hoechst nuclei count, 48 h
[12] = modifiers of HSF1 nuclear foci, imaging, Selleck Cancer Library (AID 1347162; in the data active = plate-normalised HSF1 focus index below about 0.46); conditions: human cells, at 10 µM; SSMD: measured here: HSF1 foci SSMD mean; cell count: measured here: cell number; plate-normalised HSF1 focus index: stronger effect = lower value
[13] = ovarian cancer cell viability with rucaparib, profiling panel, oncology-focused library, rucaparib conditional (AID 1508598); conditions: patient-derived ovarian cancer cells, CellTiter-Glo viability, 144 h, stronger effect = lower value
[14] = MELAS cybrid survival, CellTiter-Glo 48 h, stronger effect = higher value
[15] = Rieske KO mouse fibroblast survival, CellTiter-Glo 72 h
[16] = stronger effect = lower value, cell number ratio, induced over uninduced
[17] = measured here: relative caspase fold change +Dox/-Dox
[18] = measured here: total cells with miR-34 induction, stronger effect = lower value
[19] = measured here: total cells without miR-34 induction
[20] = at 0.000305 µM, OCI-C5x cells, with rucaparib 10 µM, 100% = cells with rucaparib alone
[21] = at 0.000305 µM, OCI-C5x cells, without rucaparib
[22] = at 0.000305 µM, OCI-P5x cells, with rucaparib 20 µM, 100% = cells with rucaparib alone
[23] = at 0.000305 µM, OCI-P5x cells, without rucaparib
[24] = at 0.00122 µM, OCI-C5x cells, with rucaparib 10 µM, 100% = cells with rucaparib alone
[25] = at 0.00122 µM, OCI-C5x cells, without rucaparib
[26] = at 0.00122 µM, OCI-P5x cells, with rucaparib 20 µM, 100% = cells with rucaparib alone
[27] = at 0.00122 µM, OCI-P5x cells, without rucaparib
[28] = at 0.00488 µM, OCI-C5x cells, with rucaparib 10 µM, 100% = cells with rucaparib alone
[29] = at 0.00488 µM, OCI-C5x cells, without rucaparib
[30] = at 0.00488 µM, OCI-P5x cells, with rucaparib 20 µM, 100% = cells with rucaparib alone
[31] = at 0.00488 µM, OCI-P5x cells, without rucaparib
[32] = at 0.0195 µM, OCI-C5x cells, with rucaparib 10 µM, 100% = cells with rucaparib alone
[33] = at 0.0195 µM, OCI-C5x cells, without rucaparib
[34] = at 0.0195 µM, OCI-P5x cells, with rucaparib 20 µM, 100% = cells with rucaparib alone
[35] = at 0.0195 µM, OCI-P5x cells, without rucaparib
[36] = at 0.0781 µM, OCI-C5x cells, with rucaparib 10 µM, 100% = cells with rucaparib alone
[37] = at 0.0781 µM, OCI-C5x cells, without rucaparib
[38] = at 0.0781 µM, OCI-P5x cells, with rucaparib 20 µM, 100% = cells with rucaparib alone
[39] = at 0.0781 µM, OCI-P5x cells, without rucaparib
[40] = at 0.313 µM, OCI-C5x cells, with rucaparib 10 µM, 100% = cells with rucaparib alone
[41] = at 0.313 µM, OCI-C5x cells, without rucaparib
[42] = at 0.313 µM, OCI-P5x cells, with rucaparib 20 µM, 100% = cells with rucaparib alone
[43] = at 0.313 µM, OCI-P5x cells, without rucaparib
[44] = at 1.25 µM, OCI-C5x cells, with rucaparib 10 µM, 100% = cells with rucaparib alone
[45] = at 1.25 µM, OCI-C5x cells, without rucaparib
[46] = at 1.25 µM, OCI-P5x cells, with rucaparib 20 µM, 100% = cells with rucaparib alone
[47] = at 1.25 µM, OCI-P5x cells, without rucaparib
[48] = at 5 µM, OCI-C5x cells, with rucaparib 10 µM, 100% = cells with rucaparib alone
[49] = at 5 µM, OCI-C5x cells, without rucaparib
[50] = at 5 µM, OCI-P5x cells, with rucaparib 20 µM, 100% = cells with rucaparib alone
[51] = at 5 µM, OCI-P5x cells, without rucaparib

CCCCCCCCCCCCCCCC(=O)O[C@@H]1[C@@H](O)[C@@H](O)[C@@H]([C@H](NC(=O)[C@@H]2C[C@@H](CCC)CN2C)[C@H](C)Cl)O[C@@H]1SC
inactive: outcome [1] | outcome [2] | outcome [3] | outcome [4] | outcome [5] | outcome [7]
active: AC50 [6] 10.5 µM

O=C(O)c1ccc(O)c2ncc(N3CCOCC3)cc12
active: AC50 [2] 26.4 µM | AC50 [4] 23.5 µM | AC50 [5] 26.4 µM | AC50 [6] 23.5 µM
inactive: outcome [1] | outcome [3] | outcome [7]

CO[C@H]1/C=C/O[C@@]2(C)Oc3c(C)c(O)c4c(O)c(c5c(nc6cc(C)ccn65)c4c3C2=O)NC(=O)/C(C)=C\C=C\[C@H](C)[C@H](O)[C@@H](C)[C@@H](O)[C@@H](C)[C@H](OC(C)=O)[C@@H]1C
active: AC50 [1] 16.6 µM | AC50 [8] 13.2 µM | AC50 [9] 23.5 µM | AC50 [6] 14.8 µM
-0.714: z-score [10, 15]
inactive: outcome [2] | outcome [3] | z-score [10, 14] 0.239

OCCn1cc(-c2cnc3nnn(Cc4ccc5ncccc5c4)c3n2)cn1
inactive: outcome [1] | outcome [2] | outcome [3] | outcome [8] | outcome [9] | outcome [6] | outcome [7] | fold change [11, 16] 0.95 | plate-normalised HSF1 focus index [12] 1.17 | z-score [10, 14] -0.449 | viability [13, 20] 111% | viability [13, 21] 109% | viability [13, 23] 102% | viability [13, 24] 118% | viability [13, 25] 110% | viability [13, 26] 106% | viability [13, 27] 105% | viability [13, 28] 119% | viability [13, 29] 113% | viability [13, 30] 102% | viability [13, 31] 102% | viability [13, 32] 118% | viability [13, 33] 112% | viability [13, 34] 102% | viability [13, 36] 124% | viability [13, 37] 117% | viability [13, 38] 102% | viability [13, 39] 101% | viability [13, 40] 126% | viability [13, 41] 118% | viability [13, 42] 102% | viability [13, 43] 106% | viability [13, 44] 124% | viability [13, 45] 113% | viability [13, 46] 101% | viability [13, 48] 148% | viability [13, 49] 123%
7630: cell count [12]
0.57: z-score [10, 15]
active: viability [13, 22] 99.5% | viability [13, 35] 99.8% | viability [13, 47] 99.8% | viability [13, 50] 97.4% | viability [13, 51] 94.2%
2.68: SSMD [12]
1.2: fold change [11, 17]
7870: cell count [11, 18]
8280: cell count [11, 19]

CC(=O)OCCN1C(=O)c2c(C)nc3ccc(S(=O)(=O)N4CCOCC4)cc3c2C1=O
inactive: outcome [1] | outcome [2] | outcome [3] | outcome [8] | outcome [9] | outcome [5] | outcome [6] | outcome [7] | plate-normalised HSF1 focus index [12] 1.12
2.02: SSMD [12]
7180: cell count [12]

Cc1cc(C(=O)NOCCO)c(Nc2ccc(I)cc2F)n(C)c1=O
3770: cell count [11, 18]
0.434: fold change [11, 17]
3450: cell count [11, 19]
active: AC50 [1] 0.166 µM | AC50 [2] 0.132 µM | AC50 [3] 0.105 µM | AC50 [8] 0.132 µM | AC50 [9] 0.295 µM | AC50 [6] 0.059 µM
-1.56: z-score [10, 15]
inactive: fold change [11, 16] 1.09 | z-score [10, 14] -0.704

O=C(Nc1ncc(-c2cc(C(F)F)nn2-c2c(Cl)cccc2Cl)s1)C1CC1
active: AC50 [1] 0.833 µM | AC50 [2] 13.2 µM | AC50 [3] 0.662 µM | AC50 [8] 2.35 µM | AC50 [9] 1.05 µM | AC50 [5] 5.26 µM | AC50 [6] 1.32 µM | IC50 [7] 1.18 µM

C[C@@]1(c2cc(-c3cncnc3)c(F)cc2F)CCSC(N)=N1
8550: cell count [11, 18]
1.05: fold change [11, 17]
active: AC50 [2] 14.8 µM | AC50 [3] 14.8 µM
inactive: outcome [1] | outcome [8] | outcome [9] | outcome [5] | outcome [6] | outcome [7] | fold change [11, 16] 0.883 | z-score [10, 14] -0.425
0.36: z-score [10, 15]
9680: cell count [11, 19]

COc1nc(C)cnc1NS(=O)(=O)c1cccnc1-c1ccc(-c2nnco2)cc1
inactive: outcome [1] | outcome [2] | outcome [3] | outcome [8] | outcome [9] | outcome [5] | outcome [6] | outcome [7] | fold change [11, 16] 0.916 | plate-normalised HSF1 focus index [12] 1.13 | z-score [10, 14] -0.393 | viability [13, 20] 110% | viability [13, 21] 112% | viability [13, 22] 102% | viability [13, 23] 109% | viability [13, 24] 108% | viability [13, 25] 117% | viability [13, 26] 106% | viability [13, 27] 109% | viability [13, 29] 114% | viability [13, 30] 104% | viability [13, 31] 109% | viability [13, 32] 111% | viability [13, 33] 110% | viability [13, 34] 100% | viability [13, 35] 108% | viability [13, 36] 103% | viability [13, 37] 113% | viability [13, 38] 104% | viability [13, 39] 110% | viability [13, 40] 105% | viability [13, 41] 112% | viability [13, 42] 103% | viability [13, 43] 108% | viability [13, 45] 112% | viability [13, 46] 104% | viability [13, 47] 111% | viability [13, 48] 106% | viability [13, 49] 116% | viability [13, 51] 106%
0.676: z-score [10, 15]
8060: cell count [11, 18]
7220: cell count [12]
8800: cell count [11, 19]
active: viability [13, 28] 98.1% | viability [13, 44] 97.7% | viability [13, 50] 99%
2.08: SSMD [12]
0.943: fold change [11, 17]
